# From the OligoGym collection
# Target: DTX1
# Test: pooled miR-30 sensor sort-seq; sequence = guide strand
# Details: shRNA
# Note: reference of the scale not given here.
row,Sequence,sensor-assay potency score (higher = more potent)
1,TTTTGAAAAGAGCAATCGCTGG,-0.945
2,TGCTTCTTCTTGGTCTTGCGGC,-0.99
3,TGTATCTTCGAACCACATCCTC,-0.0113

# Target: DTX3L
# Test: as above
# Details: shRNA
row,Sequence,sensor-assay potency score (higher = more potent)
1,TATTCTTTCAATGTCTTGGAAG,-0.89
2,TAGCTCTCCAGCTTCCTTCGTA,0.0161
3,TTCCAGGGTATCTCTTTCCTGG,-0.87
4,TTGTGGTGAATATCATTCCAAG,-1.27
5,TTTGTGGTGAATATCATTCCAA,-0.425
6,TTTTTCAACACTCTCTCCTTAG,-0.54
7,TTCGATCTCTGATATCTCCTGT,0.612
8,TTCGTCAACAAGTATTTGGTGC,0.16
9,TTGGAAGTCACCACACACCTTC,0.463
10,TTGAGGTCTCGTGTTCTTCTTT,-0.195
11,TAAAGAGACACATTCTTGCTTC,0.883
12,TAGAACATACTGCTTCGCCTTT,-0.506

# Target: DUSP22
# Test: as above
# Details: shRNA
row,Sequence,sensor-assay potency score (higher = more potent)
1,ATACTGATGGACCTCATGCTTC,-1.22
2,TCTTCCTTCAGCCACTGCCGAT,-1.53
3,TACTTAAACTCTATGTTGCTTT,-0.452
4,TTAACGAAAACATAGAGCTTTC,-0.995
5,ATATGTGTCACCTTGTTCTTGC,0.858
6,TTTCTTTGAAATGTCTTGTCAG,-0.0889
7,TTCTTTGAAATGTCTTGTCAGG,-0.54
8,TTAGTTCTCAACATAAACATGA,-0.0599
9,AATATGTGTCACCTTGTTCTTG,-0.44
10,TTCACAGGAAGCAATCACGAGC,-0.769

# Target: DUSP3
# Test: as above
# Details: shRNA
row,Sequence,sensor-assay potency score (higher = more potent)
1,TCAATGAAGTCGGCAGCCCTTT,-0.941
2,TAGAAGTTGGCATTGGTGTTGA,0.772
3,ATTCTTTTGAGCCAAAGCCTGG,-1.5
4,TTGAACTCCTGTGTGTCGTTGG,0.854
5,TAGTCTGTCATTGAGCTGGCAG,-0.572
6,TGTGATGCCGGAGTCCTTGTAG,0.0865
7,TTCTGCCGCATCATGAGGTAGG,-0.351
8,TAGTTTCTGCAGCTTGGGGATG,-1.37
9,TTGGGGAGCGGCTATAACCTTC,-1.39
10,TTGCCCACGTAGATCCGCGGGG,-0.843
11,AGACTTGACGTCCATCTTCTGC,-1.63
12,TTCAAAGTAAGCGCTGAGGTTG,-0.662
13,TTGACGTCCATCTTCTGCCGCA,-0.0981
14,TTCTTTTGAGCCAAAGCCTGGT,-0.51
